# A selection: hits, their analogues and other compounds. The true share with any hit is near 3.8%.
# Mtb hypoxia rep: Mtb hypoxia fluorescent reporter inhibition; M. tuberculosis hypoxia-regulated fluorescent reporter, fluorescence; fluorescence inhibition, % (no concentration beside the values); 0.1% of 300,000 active; in the data active = fluorescence inhibition mostly above about 23%, no sharp cut-off; inactive = mostly below about 17%
# Y pestis TopoI: inhibitors of Yersinia pestis topoisomerase I; 0.064% of 360,000 active; activity, % at 10 µM; Y. pestis Topo-I cleavage product accumulation, plate reader; in the data active = activity above about 50%, passing the limit was not always enough
# PrPC TRFRET: cell surface PrPC inhibition, primary TR-FRET screen | P04156 | TR-FRET read-out | inhibition, % at 13.8 µM | 0.43% of 370,000 active | AID 720596; in the data active = inhibition above about 24%; note: 0% = median of the test wells and 100% = reference compound wells
# GDH-TPI counter: inhibits GDH-TPI coupling enzymes, artifact for Mtb FBA screen; GDH-TPI coupled enzyme counterscreen, NADH absorbance; inhibition, % at 4.8 µM; 1.2% of 360,000 active; AID 588335; in the data active = inhibition above about 30%;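 note: 0% = DMSO wells and 100% = wells lacking the enzyme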
# Mtb FBA inh: inhibits M. tuberculosis FBA enzyme. inhibition, % at 1 µM. purified M. tuberculosis FBA, fluorescence read-out. AID 588726. P9WQA3. 2.3% of 360,000 active; in the data active = inhibition above about 27%;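 note: 0% = vehicle and 100% = reference inhibitor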
# Target sequence (P9WQA3 whole entry, looked up): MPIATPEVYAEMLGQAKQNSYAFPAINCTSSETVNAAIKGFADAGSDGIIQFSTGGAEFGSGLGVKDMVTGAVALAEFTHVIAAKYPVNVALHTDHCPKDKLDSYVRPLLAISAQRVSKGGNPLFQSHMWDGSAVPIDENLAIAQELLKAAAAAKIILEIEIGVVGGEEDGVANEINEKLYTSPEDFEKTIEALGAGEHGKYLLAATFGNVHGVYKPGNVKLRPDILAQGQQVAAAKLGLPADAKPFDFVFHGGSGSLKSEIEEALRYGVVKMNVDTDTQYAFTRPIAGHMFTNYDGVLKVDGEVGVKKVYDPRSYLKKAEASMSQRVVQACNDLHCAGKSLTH
# PrP 5UTR inh: suppresses PrP 5' UTR mRNA reporter expression. 0.35% of 340,000 active. inhibition, % (test concentration not listed). cell-based PrP 5' UTR mRNA reporter, plate reader; in the data active = inhibition above about 52%; note: 0 = median of the neutral control wells
# The depositor's hits bear a star; / = no result given; + = active, no number.
SMILES,Mtb hypoxia rep,Y pestis TopoI,PrPC TRFRET,GDH-TPI counter,Mtb FBA inh,PrP 5UTR inh
N#Cc1nc(-c2cccc(Cl)c2)oc1N1CCC(C(N)=O)CC1,8.2,1.8,-4.0,5.7,+,-19.6
O=C(Cn1cc(COc2c(Br)cc(F)cc2Br)nn1)c1ccc(O)cc1,/,2.2,-3.1,15.1,-1.7,-20.3
COc1ccccc1/C=N/NC(=O)c1nnn(-c2nonc2N)c1-c1cccs1,/,-7.9,/,42.9*,3.6,5.9
CN1CCC[C@H]1CCNc1ccc2c(=O)c3ccccc3n(C)c2c1,/,-11.9,0.1,33.3*,187.3*,-2.8
S=C1CCC(c2ccc(Br)cc2)=NN1c1ccccc1,6.7,-6.0,-2.1,33.2*,-1.1,-4.2
COc1ccccc1NC(=S)N/N=C/c1cccc(C)c1,/,11.7,0.7,10.7,0.8,-43.7
CC(C(=O)N1CCN(C(=O)OC(C)(C)C)CC1)n1cc(CCCN=C(NC(=O)OC(C)(C)C)NC(=O)OC(C)(C)C)nn1 (stereo unspecified),12.0,/,/,/,/,/
Cc1ccsc1/C=N/NC(=O)c1nnn(-c2nonc2N)c1C,/,9.9,-6.5,31.3*,0.8,-1.9
CC(CCC(C)OC1OC(C)C(O)CC1O)OC1OC(C)C(O)CC1O (stereo unspecified),10.2,/,/,/,/,/
Cn1cccc1C=Nn1c(-c2ccccc2)n[nH]c1=S,3.2,/,/,/,/,/
O=C(O)C1c2ccccc2C(=O)N(Cc2ccc(F)cc2)C1c1ccncc1 (stereo unspecified),-5.0,3.8,4.0,2.3,1.3,/
O=c1c2ccccc2oc2cc(Br)ccc12,17.3,-8.7,-5.6,5.3,0.0,-38.5
COc1cccc2[nH]c3c(N4CCC(C(N)=O)CC4)ncnc3c12,12.4,4.3,6.3,24.9,182.7*,-7.7
Cc1c(C)c2cc(Cl)c(O)c(CN3CCCC(C)C3)c2oc1=O (stereo unspecified),3.5,-7.6,-8.0,8.2,+,3.2
CC(=O)Nc1ccc(NC(=O)C(C)OC(=O)CCCN2C(=O)c3cccc4cccc(c34)C2=O)cc1 (stereo unspecified),/,9.9,-13.2,5.8,13.7,4.2
COc1ccc(/C=C/C(=O)N(c2ccccn2)C2CCCCC2)cc1OC,-7.2,19.2,-0.2,82.8*,5.9,-27.4
CC(C)(C)OC(=O)COc1cc(O)c2c(=O)cc(-c3ccccc3)oc2c1,3.5,-2.0,-5.6,5.8,5.3,-1.0
CCCn1c(=NC(=O)c2ccco2)c(C(=O)OCC)cc2c(=O)n3ccccc3nc21,7.0,2.0,-37.2,19.2,+,-10.7
COc1ccc(C=Nn2c(C)cc(C)cc2=O)cc1,13.0,/,/,/,/,/
CCOC(=O)c1cc2c(=O)n3cccc(C)c3nc2n(Cc2ccco2)c1=NC(=O)c1ccccc1,9.2,-4.1,-15.6,9.5,+,-4.7
CC(=NNC(=O)c1ccncc1)C1=C(O)CC(C)(C)CC1=O,8.7,/,/,/,/,/
COc1ccc(/C(O)=C(\C#N)c2nc3ccccc3n2C)cc1OC,/,-0.6,9.5,51.3*,-3.8,-50.3
COc1ccc2nc(-c3ccc(Cl)cc3)cc(C(=O)O)c2c1,7.8,-6.5,-3.0,13.0,+,-30.3
O=C1N=C(N2CCOCC2)S/C1=C\c1ccncc1,4.2,-3.7,-12.3,20.5,-0.6,-25.7
CC(C)CN(Cc1c(O)ccc2c3c(c(=O)oc12)CCC3)CC(C)C,13.1,7.6,3.0,8.8,+,-11.2
SMILES,Mtb hypoxia rep,Y pestis TopoI,PrPC TRFRET,GDH-TPI counter,Mtb FBA inh,PrP 5UTR inh
O=C(/C=C/c1cccs1)Nc1ccncc1,-3.9,-0.2,-14.1,35.8*,-1.8,-24.3
COC(=O)C1CN(C(=O)c2ccccc2)C(=O)N1 (stereo unspecified),6.5,/,/,/,/,/
CN(C)c1ccc(C=NNC(=O)c2ccc(CN3CCOCC3)cc2)cc1Br,3.9,/,/,/,/,/
COc1ccc(CNc2nc3nc(C)cc(C)n3n2)cc1OC,-10.0,5.8,0.7,13.3,-1.5,-15.1
O=C(N/C(=C/c1cccs1)c1nc2ccccc2[nH]1)c1ccccc1,1.4,-1.6,-1.7,32.8*,-1.1,-23.4
CN1N=C2c3ccccc3CCC2C1c1ccc(F)cc1 (stereo unspecified),16.9,-3.9,1.6,0.0,0.2,/
CCOC(=O)C1=CN2CCCC2CC1=O (stereo unspecified),6.8,/,/,/,/,/
O=S(=O)(c1cccc(-c2cn3cccnc3n2)c1)N1CCOCC1,-3.6,-6.2,-1.9,27.4,+,-3.3
CCc1cc(C(=O)O)c(NC(=O)/C=C/c2ccc(OC)cc2)s1,-4.8,-10.9,-4.4,73.8*,-0.9,-36.4
COc1ccc(/C=C\C(=O)NCC(=O)NN=Cc2cccc(OC)c2O)cc1,-1.4,/,/,/,/,/
CC(=O)c1ccc(Nc2nc(C(C)N)cs2)cc1 (stereo unspecified),/,-2.5,-4.3,31.2*,-5.4,/
CCN(CC)Cc1c(C(=O)NN=Cc2ccc(OCc3ccccc3C)cc2)nnn1-c1nonc1N,1.3,/,/,/,/,/
CCc1cccc(CC)c1NC(=O)C1SC(=Nc2ccccc2C)C(c2nc3ccccc3s2)=C1N (stereo unspecified),11.4,3.8,24.5*,-7.5,-1.5,-8.3
CC(C(=O)Nc1cccc(S(=O)(=O)N2CCOCC2)c1)N1C(=O)C2CC=CCC2C1=O (stereo unspecified),15.9,/,/,/,/,/
O=C1CCC/C1=C/Nc1ccc(Cl)cc1,14.6,-5.9,-0.5,31.7*,-2.0,-5.5
COc1ccc(OC)c(NC(=O)CSc2nc3scc(C)c3c(=O)[nH]2)c1,/,20.9,3.1,0.0,0.1,-22.0
O=C(NC(Cc1ccccc1)C(=O)CCl)OCc1ccccc1 (stereo unspecified),-7.0,/,/,/,/,/
CCCc1c(C(=O)N/N=C/c2c[nH]c3ccccc23)nnn1-c1nonc1N,/,-1.7,3.6,30.1,-4.0,/
COc1cccc(-c2cc(C(F)(F)F)n3nc(N)nc3n2)c1,/,5.8,-8.3,36.3*,5.0,-8.2
O=C(N/N=C/c1ccc(OC(=O)c2ccco2)cc1)c1ccc[n+]([O-])c1,/,-9.5,0.0,36.2*,-2.1,-7.5
COC(=O)C1=CNC=C(C(=O)OC)C1c1ccc(Cl)cc1,5.4,4.6,0.3,6.2,+,-6.7
CCN(CC)Cc1nc2nc(Cl)c(Cl)nc2[nH]1,/,-1.7,0.0,37.2*,1.1,/
O=C(O)CSc1cnc2ccccc2n1,4.2,1.4,-6.8,6.3,-0.3,-4.4
CN(C)c1ccc(C=NN2C(=O)CSC2=S)c(Cl)c1,/,-4.1,7.0,35.9*,-7.2,/
COc1ccc(/C=C/C(=O)N2CCN(c3ccccn3)CC2)cc1OC,0.2,-0.7,-2.6,38.6*,-3.0,-6.5
COc1ccc(N(CC(=O)NN=Cc2cccs2)S(=O)(=O)c2ccccc2)cc1,0.6,/,/,/,/,/
COc1ccc(OC2C=CC(c3ccccc3)OC2COC(=O)CCC(C)=NOCC(O)COCc2ccco2)cc1 (stereo unspecified),11.9,/,/,/,/,/
Nc1nc(N)c2c(ccc3nccc32)[nH]1,/,-12.1,5.0,21.0,114.5*,5.4
N#Cc1nc(-c2cccc(Cl)c2)oc1NCc1cccnc1,1.0,25.8,11.3,13.1,141.0*,-22.4

# Source: PubChem (several laboratories)
